RECQ1 inh-1 = qHTS Assay for Inhibitors of RecQ-Like Dna Helicase 1 (RECQ1); ATP-dependent DNA helicase Q1 (Homo sapiens), P46063; 0.54% of 240,000 active; Potency, µM (series often up to 57.3 µM), for inactives: at the highest dose activity, negative = inhibition, hits mostly inhibitors; AID 2549, 2010; RECQ1 DNA unwinding, red fluorescence kinetic read;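 further: plate controls were vehicle for no effect and no enzyme for full effect; nearly all actives have a fitted effect of over 30% in size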
Target sequence (P46063 whole entry, looked up): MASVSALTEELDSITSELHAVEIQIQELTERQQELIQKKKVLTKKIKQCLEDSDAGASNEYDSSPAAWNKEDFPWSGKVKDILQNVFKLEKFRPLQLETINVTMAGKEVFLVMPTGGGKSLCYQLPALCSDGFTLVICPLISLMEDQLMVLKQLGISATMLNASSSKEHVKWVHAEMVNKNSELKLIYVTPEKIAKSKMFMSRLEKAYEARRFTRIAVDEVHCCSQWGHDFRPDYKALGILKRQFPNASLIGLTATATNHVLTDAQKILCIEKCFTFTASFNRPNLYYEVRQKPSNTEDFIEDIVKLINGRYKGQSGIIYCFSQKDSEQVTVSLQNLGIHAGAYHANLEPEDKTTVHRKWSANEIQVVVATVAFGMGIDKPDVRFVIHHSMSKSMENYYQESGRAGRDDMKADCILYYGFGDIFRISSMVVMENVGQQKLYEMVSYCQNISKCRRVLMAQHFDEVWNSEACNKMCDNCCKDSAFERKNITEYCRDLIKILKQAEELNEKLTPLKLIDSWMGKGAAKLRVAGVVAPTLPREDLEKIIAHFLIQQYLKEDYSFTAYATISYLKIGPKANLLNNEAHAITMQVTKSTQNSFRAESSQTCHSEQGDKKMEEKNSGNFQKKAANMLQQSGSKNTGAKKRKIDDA
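RECQ1T1 50 nM; forked duplex (20 bp + 30-nt ss tails) 200 nM, ATP 2 mM final; pH 8.0, 2 mM MgCl2, 2.5 ug/ml poly(dI-dC); 15 min compound preincubation; discontinuous kinetic read over 2 h at RT.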
TDP1 inh = qHTS Assay for Inhibitors of Tyrosyl-DNA Phosphodiesterase (TDP1). Tyrosyl-DNA phosphodiesterase 1 (Homo sapiens), Q9NUW8. recombinant TDP1, AlphaScreen DNA substrate cleavage. Potency, µM (titrated, usually from 130 µM), for inactives: at the highest dose activity change, negative = inhibition, usual class: inhibitors. 0.28% of 350,000 active; further: nearly all actives have a fitted effect of over 40% in size
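Steps: enzyme plus compound, 15 min RT; add biotin/phosphotyrosine-FITC oligonucleotide (15 nM final), react 5 min; add donor/acceptor beads (10 ug/ml final), 10 min; read AlphaScreen. Tdp1 at 1 nM final.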
FEN1 inh = qHTS Assay for the Inhibitors of Human Flap endonuclease 1 (FEN1). 0.35% of 390,000 active. P39748. Recombinant FEN1 flap cleavage, fluorescence, 15 min. Potency, µM (highest dose often 114 µM), inactives show at the highest dose activity change, negative = inhibition, hits mostly inhibitors; further: nearly all actives have a fitted effect of over 65% in size
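Enzyme 10 nM, 15 min RT preincubation with compound; start with substrate 50 nM final; reads at 0 and 15 min; qHTS titration, four-parameter Hill fit.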
BLM helicase inh = qHTS Assay for Inhibitors of Bloom's syndrome helicase (BLM); RecQ-like DNA helicase BLM (Homo sapiens), P54132; recombinant BLM DNA unwinding, fluorescence dequenching; Potency, µM (titrated, usually from 56.1 µM), without a hit: at the highest dose activity change, negative = inhibition, hits mostly inhibitors; 0.2% of 350,000 active;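 further: plate controls were vehicle for no effect and no enzyme for full effect; nearly all actives have a fitted effect of over 35% in size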
APEX1 inh = qHTS Assay for Inhibitors of the Human Apurinic/apyrimidinic Endonuclease 1 (APE1); DNA repair nuclease/redox regulator APEX1 (Homo sapiens), P27695; recombinant APE1, TAMRA/BHQ-2 abasic DNA cleavage fluorescence; Potency, µM (doses to about 65.8 µM), for inactives: top-dose activity change, negative = inhibition, usual class: inhibitors; 0.35% of 350,000 active; AID 2517, 2012;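 further: plate controls were vehicle for no effect and reference inhibitor for full effect; nearly all actives have a fitted effect of over 55% in size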
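Enzyme (0.75 nM final) and test compound are incubated 15 min at room temperature before adding 50 nM quenched THF abasic-site duplex. Cleavage dequenches TAMRA, followed at 525/598 nm over three reads one minute apart.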
RECQ1 inh conf = Confirmation qHTS Assay for Inhibitors of RecQ-Like Dna Helicase 1 (RECQ1); shares compounds with RECQ1 inh-1; RECQ1 helicase DNA unwinding, fluorescence; Potency, µM (highest dose often 229 µM), inactives show top-dose activity change, negative = inhibition, usual class: inhibitors; 28% of 610 active; further: nearly all actives have a fitted effect of over 45% in size
RECQ1 ADP FP = Counterscreen for RECQ1 Inhibitors: ADP Fluorescence Polarization Displacement Assay; 27% of 530 active; ADP fluorescence polarization displacement counterscreen; shares compounds with RECQ1 inh-1; Potency, µM (doses to about 228 µM), for the others: at the highest dose activity change, negative = inhibition, actives largely listed as inhibitors; further: nearly all actives have a fitted effect of over 45% in size
RECQ1 inh-2 = Confirmation qHTS Assay for Inhibitors of RecQ-Like Dna Helicase 1 (RECQ1) - Round 2 Cherry Picks; shares compounds with RECQ1 inh-1; 15% of 1,100 active; recombinant RECQ1 DNA unwinding, red fluorescence; Potency, µM (doses to about 119 µM), without a hit: at the highest dose activity, negative = inhibition, most hits filed as inhibitors; further: nearly all actives have a fitted effect of over 50% in size
Starred values were filed as active, the others as inactive; i = inactive; ? = inconclusive; · = not tested or not shown; [ ] = another dose, or the depositor's remark. Compounds with a hit are over-represented: about 0.92% of the library has one in this group of screens. The call rests on the fitted dose curve; in most records, active means well fitted curve in the direction sought with a large enough effect; inconclusive means small, poorly fitted or top-dose-only effect, or another doubt; inactive means no such curve, though single readings can be large; an effect the other way counts as inactive or inconclusive. Unless noted, on the % scale 0 is the no-effect control and ±100 the full control effect; potency means the concentration at half of the fitted maximal effect.

SMILES	RECQ1 inh-1	TDP1 inh	FEN1 inh	BLM helicase inh	APEX1 inh	RECQ1 inh conf	RECQ1 ADP FP	RECQ1 inh-2
CC1CCCCN1C(=O)COC(=O)c1ccc(S(C)(=O)=O)c([N+](=O)[O-])c1 (configuration not stated)	·	-1%	15%	·	·	·	·	·
Cc1cc(N/N=C/c2ccc(F)cc2)nc(NCc2ccccc2)n1	-17%	·	-6%	-11%	-6%	·	·	·
NC[C@H]1O[C@H](O[C@H]2[C@H](O[C@@H]3O[C@H](CO)[C@@H](O)[C@H]3O)C(O)[C@H](N)C[C@@H]2N)[C@H](N)[C@@H](O)[C@@H]1O (some centres not stated)	·	·	·	·	4%[21 µM]	·	·	·
COC(=O)c1cccc(C(=O)Oc2cccc(Br)c2)n1	14µM*	-1%	-3%	0%	-1%	11%[114 µM]	28%[91.9 µM]	-5%
CNc1ccc(Br)cc(C(=O)/C=C/c2ccc3c(c2)OCO3)c1=O	?	-10%	50µM*	-23%	?	·	·	?
COc1ccccc1CN1C(=O)c2cccc3cccc(c23)C1=O	25µM*	1%	0%	-1%	2%	·	·	4%
O=C1C(=Cc2ccc(Br)o2)C(=O)c2ccccc21	8.9µM*	?	14µM*	-2%	8.9µM*	?	·	·
O=C(CCn1nnc2ccccc2c1=O)NCC1CCC(C(=O)O)CC1 (configuration not stated)	-5%	3%	-3%	0%	?	9%	0%	·
COCCNC(=O)c1onc(CSc2cc(C)cc(C)c2)c1C(=O)O	i	4%	21%	-3%	1%	0%	1%	·
O=C(c1ccccc1)N1CCCc2ccccc21	2%	-3%	3%	-4%	-1%	·	·	·
Cc1ccc(C2=NN=C(NC(=O)CSc3nnc4c5ccccc5n(C)c4n3)SC2)cc1	11µM*	3%	3%	-17%	15%	-2%[114 µM]	·	·
CSc1nsc(/C=C/Nc2ccc(F)cc2F)c1C#N	i	7%	-13%	-21%	-11%	·	·	·
Cc1cccc(NC(=O)CN2C(=O)N/C(=C/c3ccc(C)o3)C2=O)c1	4%	3%	-4%	0%	?	·	·	·
COc1ccccc1CNc1nc(-c2ccc3c(c2)OCO3)nc2ccccc12	?	·	·	-17%	7%	·	·	-13%
Cc1nc(C)c(C(=O)Nc2ncc([N+](=O)[O-])s2)o1	?	?	-35%	-19%	?	·	·	?
Cc1o[nH]c(=O)c1CCC(N)C(=O)O (configuration not stated)	-11%	0%	·	·	-10%	·	·	·
Cc1ccc2ccc3cc(C(=O)Nc4ccc(C)c(F)c4)nc3c2[nH]1	·	-4%	-16%	-8%	·	·	·	·
O=C(CN1CCN(c2ccc(O)cc2)CC1)NC(=O)NCc1ccco1	22µM*	-5%	7%	-6%	?	·	·	-18%
CCOC(=O)C1CN(S(=O)(=O)c2cccc(C(F)(F)F)c2)c2cc(CC(=O)OC)ccc2O1 (configuration not stated)	40µM*	-2%	-5%	-11%	5%	·	·	-10%

High-throughput results (PubChem BioAssay)
